C diff growth: blocks growth of Clostridium difficile; Clostridium difficile clinical isolate growth, OD600, 24 h; active compounds read low; growth activity, negative = inhibition, % at 16 µg/mL (by protocol); 86,000 tested, 0.25% active;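 active = mean growth activity at or below -80% and every replicate also at or below -80%; inconclusive = mean at or below -80% but some replicate above -80%; inactive = mean growth activity above -80%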;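 also: 0% = DMSO wells and -100% = levofloxacin 16 µg/mL wells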
T cruzi growth-1: inhibitors of T. cruzi proliferation | 77,000 tested, 5.9% active | inhibition, % at 8.34 µM | T. cruzi beta-gal in NIH3T3, GalScreen luminescence, 90 h;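 active = mean inhibition above about 93%, with at least 55% of replicates each passing it, limit read from the data, passing the limit was not always enough; inconclusive = only one of those two conditions holds; inactive = neither condition holds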
Pf Dd2 growth: inhibitors of Plasmodium falciparum Dd2 growth. P. falciparum Dd2 growth, SYBR Green, 72 h; active compounds read low. 94,000 tested, 2.3% active. AID 1159554. activity change, % at 10 µM; in the data active = activity change below about -80%; inconclusive = no clear call, values can overlap the other calls
T cruzi growth-2: inhibitors of T. cruzi proliferation; 5,600 tested, 72% active; shares compounds with T cruzi growth-1; inhibition, % at 8.35 µM; AID 651739; T. cruzi beta-gal in NIH3T3, GalScreen luminescence, 90 h;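 active = mean replicate inhibition above about 95% and at least 55% of replicates individually reaching it, limit read from the data; inconclusive = only one of the two criteria is met; inactive = neither criterion is met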
T cruzi growth-3: Trypanosoma cruzi proliferation inhibition; AID 651740; inhibition, % at 2.09 µM; T. cruzi beta-gal in NIH3T3, GalScreen luminescence, 90 h; 5,600 tested, 21% active; shares compounds with T cruzi growth-1;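 active = mean inhibition above about 95%, with at least 55% of replicates also reaching it, limit read from the data; inconclusive = meets just one of the two conditions; inactive = meets neither condition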;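 also: plate controls were neutral control median for no effect and positive control median for full effect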
3T3 cytotox: kills mouse NIH/3T3 fibroblasts; 5,600 tested, 14% active; NIH/3T3 viability, CellTiter-Glo ATP luminescence, 90 h; shares compounds with T cruzi growth-1; cytotoxicity (signal decrease), % at 8.35 µM;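 active = mean signal decrease across replicates above about 35% based on untreated-well scatter, with enough replicates individually passing, limit read from the data; inconclusive = no rule stated though some were filed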;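 also: 0% = median of neutral control wells and 100% = median of positive control wells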
3T3 cytotox 2: kills mouse NIH/3T3 fibroblasts; shares compounds with T cruzi growth-1; NIH/3T3 viability, CellTiter-Glo ATP luminescence, 90 h; inhibition, % at 24.9 µM; 5,600 tested, 56% active; AID 651744;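 active = mean loss of cell viability signal at or above a set limit, and enough replicates individually reaching it; inconclusive = meets only the mean limit or only the replicate share; inactive = meets neither condition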;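 also: 0% = median of neutral control wells and 100% = median of positive control wells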
* = called active by the depositor; ? = inconclusive; nt = no result shown. An excerpt weighted towards active compounds, which were near 6.7% of everything screened.

SMILES	C diff growth	T cruzi growth-1	Pf Dd2 growth	T cruzi growth-2	T cruzi growth-3	3T3 cytotox	3T3 cytotox 2
C[C@@H]1CN([C@@H](C)CO)C(=O)c2cc(C#CCN(C)C)cnc2O[C@@H]1CN(C)C(=O)c1cnccn1	-1	-25	36	nt	nt	nt	nt
CCNC(=O)[C@H]1[C@H](CO)[C@H]2Cn3c(ccc(C4=CCCCC4)c3=O)[C@H]2N1C(=O)c1cnccn1	2	66	-13	nt	nt	nt	nt
C[C@@H]1CN([C@H](C)CO)S(=O)(=O)c2ccc(-c3ccccc3F)cc2O[C@H]1CN(C)S(C)(=O)=O	-2	-24	-73	nt	nt	nt	nt
C[C@H]1CN([C@@H](C)CO)S(=O)(=O)c2ccc(/C=C/c3ccccc3)cc2O[C@H]1CN(C)C(=O)c1ccc2c(c1)OCO2	11	?	-72	103*	93	33	?
Cc1ccc(S(=O)(=O)N2CC[C@@H]3[C@H]2c2cc(-c4ccccc4F)ccc2N[C@@H]3CO)cc1	-2	?	9	99*	76	38*	100*
COc1ccc(S(=O)(=O)N(C)C[C@@H]2Oc3ccc(NC(=O)NC4CCCCC4)cc3C(=O)N([C@@H](C)CO)C[C@H]2C)cc1	3	55	2	nt	nt	nt	nt
CC(C)NC(=O)N[C@@H]1C=C[C@@H](CC(=O)NCCCN(C)C)O[C@@H]1CO	nt	41	11	nt	nt	nt	nt
OC[C@@H]1[C@H](c2ccc(-c3ccccc3F)cc2)[C@H]2CN(Cc3cncnc3)CCCCN12	-11	110*	-18	100*	89	22	38*
C[C@H](CO)N1C[C@H](C)[C@@H](CN(C)S(=O)(=O)c2ccc(F)cc2)Oc2c(NS(=O)(=O)c3ccc(Cl)cc3)cccc2C1=O	-12	27	10	nt	nt	nt	nt
C[C@@H]1CCCCO[C@H](CN(C)S(=O)(=O)c2ccc(F)cc2)[C@@H](C)CN([C@H](C)CO)C(=O)c2cc(NC(=O)Nc3cccc4ccccc34)ccc2O1	-3	63	-3	nt	nt	nt	nt
OC[C@@H]1[C@H](c2ccc(C#Cc3ccccc3)cc2)[C@@H]2CN(CC3CCOCC3)CCCCN12	15	104*	-12	106*	81	32	103*
COCC(=O)N(C)C[C@@H]1Oc2cc(-c3cccnc3)ccc2S(=O)(=O)N([C@H](C)CO)C[C@H]1C	1	-17	8	nt	nt	nt	nt
COCC(=O)N[C@H]1CC[C@H](CC(=O)NCc2ccccc2OC)O[C@@H]1CO	nt	-5	-9	nt	nt	nt	nt
CCC(=O)N1CCCCN2[C@H](CO)[C@H](c3ccc(/C=C/c4ccccc4)cc3)[C@H]2C1	-6	117*	-18	102*	66	27	105*
C[C@H](CO)N1C[C@H](C)[C@@H](CN(C)Cc2ccc(-c3ccccc3)cc2)Oc2ccc(NC(=O)Nc3ccc(F)cc3)cc2C1=O	27	11	18	nt	nt	nt	nt
C[C@@H]1CN([C@H](C)CO)C(=O)c2cccc(N(C)C)c2O[C@H]1CN(C)C	-3	8	2	nt	nt	nt	nt
Cc1noc(C)c1S(=O)(=O)N(C)C[C@H]1OCCCC[C@@H](C)Oc2ccc(NC(=O)Nc3cccc4ccccc34)cc2C(=O)N([C@@H](C)CO)C[C@@H]1C	-26	105*	?	107*	67	17	16
O=C(NC1CCCC1)N1CCCCN2[C@@H](CO)[C@H](c3ccc(-c4ccccc4)cc3)[C@@H]2C1	2	113*	1	95*	43	3	95*
Cc1ccc(S(=O)(=O)N(C)C[C@@H]2OCCCC[C@H](C)Oc3ccc(NS(=O)(=O)c4cccs4)cc3C(=O)N([C@@H](C)CO)C[C@H]2C)cc1	nt	106*	-55	?	8	3	24
OC[C@@H]1[C@H](c2ccc(C#CC3(O)CCCC3)cc2)[C@@H]2CN(Cc3cncnc3)CCCCN12	-6	?	-14	98*	46	1	-2
C[C@@H]1CCCCO[C@H](CN(C)S(=O)(=O)c2ccc(Cl)cc2)[C@H](C)CN([C@@H](C)CO)C(=O)c2cc(NS(=O)(=O)c3ccccc3)ccc2O1	3	nt	-76	nt	nt	nt	nt
C[C@@H]1CCCCO[C@H](CN(C)Cc2ccc(C(F)(F)F)cc2)[C@@H](C)CN([C@H](C)CO)C(=O)c2cc(NS(=O)(=O)c3cccs3)ccc2O1	9	23	-6	nt	nt	nt	nt
O=C(CN1CCOCC1)N1CCCCN2[C@H](CO)[C@@H](c3ccc(/C=C/c4ccccc4)cc3)[C@@H]2C1	1	56	-5	nt	nt	nt	nt
COc1ccc2c3c([nH]c2c1)[C@@H](CO)N(C(=O)c1ccncc1)CC31CN(C(=O)C2CCC2)C1	-2	nt	31	nt	nt	nt	nt
CC(C)CC#Cc1cnc2c(c1)C(=O)N([C@H](C)CO)C[C@H](C)[C@@H](CN(C)Cc1ccccc1F)O2	-5	103*	-29	111*	79	8	103*
SMILES	C diff growth	T cruzi growth-1	Pf Dd2 growth	T cruzi growth-2	T cruzi growth-3	3T3 cytotox	3T3 cytotox 2
CCC(=O)N1CC(=O)N2[C@H](CO)[C@@H](c3ccc(C#CCc4ccccc4)cc3)[C@@H]2C1	-15	nt	-39	nt	nt	nt	nt
CC(C)NC(=O)N(C)C[C@@H]1OCCCC[C@H](C)Oc2ccc(NC(=O)Cc3ccccc3)cc2C(=O)N([C@H](C)CO)C[C@@H]1C	-1	33	-29	nt	nt	nt	nt
O=C(NC1CCCC1)N1CCCCN2[C@H](C1)[C@H](c1ccc(-c3ccccc3)cc1)[C@@H]2CO	2	80	0	nt	nt	nt	nt
N#C[C@@H]1[C@H](c2ccc(C#Cc3ccccc3F)cc2)[C@H](CO)N1C(=O)C1CCC1	-1	94	-72	nt	nt	nt	nt
C[C@@H]1CN([C@@H](C)CO)C(=O)Cc2cc(NS(=O)(=O)c3ccc(Cl)cc3)ccc2O[C@H]1CN(C)Cc1ccc2c(c1)OCO2	51	78	-13	nt	nt	nt	nt
CCCNC(=O)[C@H]1[C@H](CO)[C@H]2Cn3c(ccc(C4=CCCCC4)c3=O)[C@H]2N1Cc1ccccc1F	9	103*	-26	106*	5	1	?
C[C@H]1CN([C@@H](C)CO)C(=O)c2cccc(NS(=O)(=O)c3ccc(F)cc3)c2O[C@H]1CN(C)Cc1ccc(C(=O)O)cc1	nt	83	15	nt	nt	nt	nt
C/C=C/c1ccc(C2[C@@H]3CN(Cc4cc(OC)cc(OC)c4)C[C@H]2N3)cc1 (stereo partly drawn)	21	nt	-68	nt	nt	nt	nt
Cc1ccc(-c2ccc3c(c2)O[C@H](CN(C)Cc2ccncc2)[C@H](C)CN([C@@H](C)CO)S3(=O)=O)cc1	-9	119*	-12	90	80	?	99*

Bioassay records from PubChem.
